# Laboratory results: PubChem BioAssay AID2061323 (National Center for Advancing Translational Sciences (NCATS), 2025)
# Results filed as inconclusive are left out. The source made the active and inactive calls. Calls come from the whole dose curve; as a rule, active = well fitted inhibition curve with a large enough effect; inconclusive = small, poorly fitted or top-dose-only effect; inactive = flat fitted curve, though single readings scatter.
# Test: Identification of antibody-drug conjugate (ADC) payloads which are substrates of ATP-binding cassette drug efflux transporters: ABCG2-HEK293-R5 cell line
# Settings: ABCG2-HEK293-R5 viability, CellTiter-Glo ATP luminescence, 48 h
# Description: Antibody-drug conjugates (ADCs) feature an antibody recognizing a specific protein joined to a potent toxic payload. Numerous antibody-drug conjugates have received FDA approval; however, clinical resistance arises. Resistance mechanisms include decreased expression or mutation of the antibody target, impaired payload release, or increased expression of ATP-binding cassette (ABC) efflux transporters associated with multidrug resistance. We therefore sought to characterize the interaction of ABC multidrug transporters with ADC payloads. We performed a high-throughput screen with 27 common ADC payloads using cells lines expressing ABC transporters P-glycoprotein (P-gp, encoded by ABCB1) or ABCG2 (encoded by ABCG2). Confirmatory assays were also performed using cells transfected to express P-gp, ABCG2, or MRP1 (encoded by ABCC1). Several commonly used ADC payloads were substrates of P-gp, including calicheamicin gamma1, monomethyl auristatin E, DM1, and DM4. All the pyrrolobenzodiazepines tested - SJG136, SGD-1882, SG2057, and SG3199 - were substrates of P-gp, ABCG2, and MRP1. […] These findings highlight the risk of transporter-mediated resistance with certain ADC payloads and underscore the importance of selecting payloads that evade ABC transporter recognition in future ADC development.
# HEK-293 cells were transfected with empty vector (pcDNA) or vector containing the human ABCB1 (MDR-19), ABCG2 (R-5), or ABCC1 gene (MRP1) and were maintained in EMEM with 2 mg/mL G418 added to maintain transporter expression. The HeLa derivative KB-3-1 and the P-gp overexpressing KB-8-5-11 subline were maintained in DMEM; KB-8-5-11 additionally received 100 ng/mL colchicine. H460 parental cells were obtained from the Division of Cancer Treatment and Diagnosis Tumor Repository, National Cancer Institute at Frederick, MD and were cultured in RPMI. The ABCG2 expressing subline H460 MX20 was generated by selecting H460 cells in 20 nM mitoxantrone. Media in all cases was supplemented with 10% FBS and 1% penicillin-streptomycin. We explored 27 common ADC payloads, in two orthogonal, paired cell line sets-a drug selected and transfected set for each transporter--to identify substrates of the ABC transporters P-gp and ABCG2. Compounds were sourced from Levena Biopharma (San Diego, CA), Selleck Chem (Houston, TX), ChemieTek (Indianapolis, IN), or Microsource Discovery Systems (Gaylordsville, CT). Screening was performed as previously described. Briefly, cells were plated at a density of 500 cells/well in 1536 well plates with compounds added using a 1536-head pin tool (Kalypsys, San Diego CA). Cells were incubated with cytotoxic drugs and processed with CellTiter Glo reagent (Promega, Madison, WI) to determine viability after 48 hours. […]
row,SMILES,Potency
1,CC[C@H](C)[C@@H]([C@@H](CC(=O)N1CCC[C@H]1[C@H](OC)[C@@H](C)C(=O)N[C@H](C)[C@@H](O)c1ccccc1)OC)N(C)C(=O)[C@@H](NC(=O)[C@H](C(C)C)N(C)C)C(C)C,8.4 nM (active)
2,COc1cc2cc(c1Cl)N(C)C(=O)C[C@H](OC(=O)[C@H](C)N(C)C(=O)CCC(C)(C)S)[C@]1(C)OC1[C@H](C)C1C[C@@](O)(NC(=O)O1)[C@H](OC)/C=C/C=C(\C)C2 (some centres undefined),2.4 nM (active)
3,CC[C@@]1(O)C(=O)OCc2c1cc1n(c2=O)Cc2cc3ccccc3nc2-1,13.4 nM (active)
4,COc1cc2cc(C(=O)N3C[C@@H](CCl)c4c3cc(O)c3ccccc43)[nH]c2c(OC)c1OC,21.2 nM (active)
